This is one part of a sample in which hits are shown more often than they occur.
KDM5B inh = Primary screen for KDM5B Histone Demethylases FDH-coupled qHTS. Lysine-specific demethylase 5B (Homo sapiens), Q9UGL1. KDM5B demethylase, FDH-coupled NADH fluorescence (FDH is formaldehyde dehydrogenase). Potency, µM (doses to about 57.7 µM), most hits filed as inhibitors. 220,000 compounds, 2.6% hits; active = well fitted inhibition curve with a large enough effect; note: 0% is about no effect; nearly all actives have a fitted effect of over 70% in size
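qHTS format, multiple compound concentrations. Buffer 50 mM HEPES pH 7.5/0.01% Tween-20; 200 nM KDM5BΔAP final; 10 min compound preincubation; substrate-mix levels 12.5 µM peptide, 25 µM α-KG, 0.25 mM NAD⁺; 30 min RT; ΔRFU.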
* = called active by the depositor; i = inactive. Potency is the fitted concentration of half-maximal effect.

SMILES | KDM5B inh
N#Cc1ccc(C(=O)N2CCC3(CC2)CN(Cc2ccccc2)CC3CO)cc1 (stereo not given) | i
CC(Sc1cc(C(=O)NC2CC2)c2ccccc2n1)C(=O)N1CCOCC1 (stereo not given) | i
CN(Cc1cccc2[nH]ccc12)C1CCc2nn(CC3CC3)c(=O)n2CC1 (stereo not given) | 25.1µM*
Cc1ccc(NC(=O)CN(C)C(=O)C2CCN(c3ccc(C#N)cn3)CC2)cc1 | i
Cc1ccc(C(=O)/C=C\N(C)C)cc1 | i
Cc1cnc(-c2ccccc2)n1CCNC(=O)c1cccnc1 | i
Cn1cc(S(=O)(=O)NC2CC(c3cc(N4CCC(O)C4)ncn3)C2)cn1 (stereo not given) | i
Cc1nnsc1C(=O)N[C@H]1CCN2C(=O)N(c3ccc(F)c(Cl)c3)C(=O)[C@@H]2C1 | i
O=C(NCc1cccs1)c1nc(-c2ccc(F)cc2)c2ccccn12 | 28.2µM*
O=C(Nc1cccc(-c2nc3cc(Cl)ccc3o2)c1)c1ccccc1F | i
Cn1cccc1CN1CCCCC12Cc1ccccc1CNC2=O (stereo not given) | i
COc1ccc(CC2CN(C(=O)c3ccsc3)CCO2)cc1 (stereo not given) | i
O=C(c1nccc2ccccc12)N1CCc2c(nc(-c3ccccc3)[nH]c2=O)C1 | i
C[C@H](NC(=O)c1cc(-c2ccccc2)nc2ccccc12)C(=O)O | i
O=C(Nc1ncc(Cc2ccccc2)s1)C1CC(=O)N(Cc2ccco2)C1 (stereo not given) | i
Cc1ccc(S(=O)(=O)N2CCN(C(C(=O)NC3CC3)c3ccccc3)CC2)c(C)c1 (stereo not given) | i
Cc1cccc(-n2c(SCC(=O)N3CCCCC3)nc3ccccc3c2=O)n1 | i
CCc1noc(-c2cn(C3CCN(C(=O)c4ccc(F)c(F)c4)CC3)nn2)n1 | i
O=C(NCc1ccc(Cl)c(Cl)c1)c1ccc2c(c1)OCO2 | i
Cc1nc2scc(CC(=O)NCCC(C)C)n2c(=O)c1-c1cc(C)n(-c2cc(F)ccc2F)n1 | 28.2µM*
O=C1CN(C(=O)COC(=O)CC23CC4CC(CC(C4)C2)C3)c2ccccc2N1 | i
COCCN[C@@H]1C[C@@H]2c3[nH]c4ccccc4c3C[C@@H](C(=O)OC)N2[C@H](c2ccc(F)c(F)c2)C1 | 12.6µM*
CCOCC(=O)N1CCC(Oc2ncccc2C(=O)N2CCCCC2)C1 (stereo not given) | i
O=C(NCc1ccc(Cl)nc1)c1ccc2ccnn2c1 | 35.5µM*
COCc1nnc2n1CCC(NC(=O)c1ccn(C)n1)CC2 (stereo not given) | i
SMILES | KDM5B inh
Cc1cccc(C(CC(=O)Nc2cccc(-c3ccno3)c2)n2cccc2)c1 (stereo not given) | i
Cc1ccccc1C(=O)Oc1ccc2c(=O)c(-c3ccccc3)coc2c1 | i
COc1ccc(-c2nc(-c3nnn4c3COC(c3ccc(Cl)cc3)C4)no2)cc1OC (stereo not given) | 28.2µM*
CN(C)C[C@@H]1CN(S(C)(=O)=O)C[C@H]1NC(=O)c1c[nH]c2ccccc12 | i
CCCc1noc(-c2ccn3c(CNC(=O)Cc4ccccc4Cl)nnc3c2)n1 | 14.1µM*
COc1nccnc1NC1CCN(C(=O)NCc2ccc(F)cc2)CC1 | 28.2µM*
CC(C)Cn1cnc2c1c(=O)n(CC(=O)N1CCc3ccccc31)c(=O)n2Cc1ccccc1 | i
FC(F)C(F)(F)Sc1nc2ccccc2[nH]1 | i
NC(=S)NNC(=O)Nc1ccccc1 | i
O=C1Nc2ccc(-c3ccc4c(c3)OCO4)cc2C(=O)N2CCN(C(=O)c3cccnc3)C[C@H]12 | i
CN(C)C[C@@H]1CN(Cc2ccccc2)C[C@H]1NC(=O)c1cnco1 | i
COc1ccc(C)cc1NC(C)C(=O)N(C)Cc1cccc(F)c1 (stereo not given) | i
O=C(NC1CCCc2ccccc21)c1cc(Cl)nc(Cl)c1 (stereo not given) | i
COc1ccccc1-c1ccc2ncc(Nc3cccnc3OC)n2n1 | i
COc1cccc(CNC(=O)Cn2ccn3nc4c(c3c2=O)CCCC4)c1 | 25.1µM*
O=C(NCc1ccccn1)c1ccc(-c2ccc(N3CCCCC3)nc2)cc1 | 15.8µM*
O=C(CCNC(=O)c1ccc(Cl)cc1)NCc1ccc(C(F)(F)F)cc1 | i
Cc1ccc2oc([C@H]3CCN(Cc4ccc(C(F)(F)F)cc4)C3)nc2c1 | i
CCN(C(=O)CCl)C1CCCCC1 | i
CN1CCN(C(=O)CC[C@H]2CNC(=O)[C@@H]3[C@@H](CCN3Cc3ncc[nH]3)N2C)CC1 | i
COc1ccc(C(=O)COC(=O)c2csc(Nc3ccc(C)cc3)n2)cc1 | i
OCC1(Cc2ccccc2Cl)CCN(Cc2cc3ccccc3o2)CC1 | i
Cc1ccc(NC(=O)C2CCN(C(=O)C(C)(C)C)CC2)cc1S(=O)(=O)N1CCCCC1 | i
CCc1nnc2sc(-c3ccc(CNC(=O)c4ccc(F)cc4)cc3)nn12 | i
O=C(CS(=O)(=O)c1ccc(F)cc1)N1CCOCC1 | i
SMILES | KDM5B inh
CNC(=O)NC(=O)CNc1ccccc1N(C)Cc1ccccc1 | i
COc1ccccc1-c1nc(N2CCOCC2)cc2c1CN(Cc1cnn(C)c1)C2=O | 35.5µM*
Cc1noc(-c2ccc(OC(F)(F)F)cc2)c1C(=O)NCc1ccccc1Cl | i
O=C(NCc1ccc2c(c1)OCO2)c1ccccc1Cl | i
Cc1ccc(-c2nc(CN3CCN(CC(=O)Nc4cccc(C)c4C)CC3)co2)cc1 | i
CC(C)NC(=O)C1Cn2cccc2C(=O)N1Cc1ccccc1 (stereo not given) | i
CNC(=O)c1cccn2nccc12 | 31.6µM*
COc1ccc(C(=O)N2CCCC3(C2)C(=NC2CCCC2)NC(=O)N3c2cccnc2)cc1 (stereo not given) | i
Cc1nnc(-c2cc(-c3cccc(N(C)C)c3)ccn2)n1Cc1ccncc1 | i
COc1ncccc1-c1nc(-c2c(C)noc2C)cc2c1cc(-c1ccccc1)n2C | i
O=C(c1ccc(Cl)cc1)N1CC2(CCN(Cc3ccc(Cl)cc3)CC2)Cc2ccccc21 | i
O=C(NCCc1ccc(Cl)cc1)c1cc(-c2ccccc2)n[nH]1 | i
COc1ccc(OC)c(-n2nnc(C(=O)NCc3ccco3)c2N)c1 | i
COc1ccc(-c2noc([C@@H]3CCCN3Cc3ccc(S(C)(=O)=O)cc3)n2)cn1 | i
CCc1ccc(-c2nc(SCC(=O)NCC3CCCO3)c(-c3ccc(F)cc3)[nH]2)cc1 (stereo not given) | i
COCCCNC(=O)CCc1ncc(-c2c(F)cccc2F)o1 | i
Cc1cc(C2CCCN2Cc2nc(-c3ccccc3)oc2C)on1 (stereo not given) | i

From PubChem
